High-throughput results (PubChem)
ClpP mod: qHTS Assay for Activators of ClpP; Potency, µM (doses to about 57.5 µM), inactives show at the highest dose activity change, negative = active; purified B. subtilis ClpP, FRET peptide cleavage, 20 min; 340,000 compounds, 1.9% hits; ATP-dependent Clp protease proteolytic subunit (Bacillus subtilis (strain 168)), P80244; active means well fitted falling curve with a large enough effect; inconclusive means small, poorly fitted or top-dose-only effect; inactive means no such curve, though single readings can be large or run the other way; further: the source files actives as falling curves though it sought activators and does not explain the sign; nearly all actives have a fitted effect of over 65% in size
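FRET quenching reversal measured ClpP activation: 10 microg/mL B. subtilis ClpP at pH 8 with the FRET-FV decapeptide, read at 430 nm after 320 nm excitation. The 20-min minus 0-min signal was scaled between DMSO/no-enzyme wells and ADEP (5.8 microM final).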
GLP1R inv ag: acts as inverse agonist at human GLP-1 receptor; Potency, µM (doses to about 38.3 µM), for the others: at the top dose activity change, negative = inhibition, usual class: inhibitors; P43220; 410,000 compounds, 1.6% hits; AID 624417; HEK293 GLP-1R CRE-luciferase, luminescence, 24 h; GLP-1R form is constitutively active; further: on the % scale 0 is the no-effect control and ±100 the full control effect; nearly all actives have a fitted effect of over 55% in size
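Cells are plated, allowed 12 hours at 37 deg C, then treated with compounds for 24 hr before luciferase detection reagent is added and luminescence is read after 12 min at room temperature. The HEK293 line carries constitutively active GLP-1R with a cAMP-responsive reporter.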
GLP1R cytotox: cytotoxicity counter-screen for GLP-1 receptor inverse agonists; HEK293 cAMP-luciferase reporter cells, luminescence, 24 h; Potency, µM (doses to about 38.3 µM), for the others: at the top dose activity change, negative = inhibition, most hits filed as inhibitors; 410,000 compounds, 0.13% hits; AID 624418;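 further: loss of luciferase light is scored as toxicity; on the % scale 0 is the no-effect control and ±100 the full control effect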
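1536-well qHTS counterscreen of the MLSMR; 200 cells/uL, 12 h pre-incubation, 23 nL cpd, 24 h at 37 deg C 5% CO2, luciferase detection reagent, 12 min RT, luminescence. Inhibition = undesired.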
GLP-1R agonist: GLP-1 receptor (human) agonism; P43220; HEK293 GLP-1R CRE-luciferase, luminescence, 4-6 h; cells express a hypersensitive GLP-1R form; Potency, µM (top dose mostly 45.6 µM), for the others: at the highest dose activation, hits mostly activators; 380,000 compounds, 0.007% hits; AID 624172; further: % of control where 0% means no effect
* hit, by the source's call; ? = inconclusive; / = no result given; [ ] = dose if it differs, or a comment. Sampled rows, rich in hits. Any-hit rate of the full collection: about 3.2%. Unless noted, the call rests on the fitted dose curve; in most records, active means well fitted curve in the direction sought with a large enough effect; inconclusive means small, poorly fitted or top-dose-only effect, or another doubt; inactive means no such curve, though single readings can be large; an effect the other way counts as inactive or inconclusive. Potency means the concentration at half of the fitted maximal effect.

SMILES	ClpP mod	GLP1R inv ag	GLP1R cytotox	GLP-1R agonist
CCc1nnc(NC(=O)c2ccc3ccccc3n2)s1	-2.9%	7.94µM*	?	-1.8%
CCS(=O)(=O)NCCc1cc2ccc(C)cc2[nH]c1=O	28.2µM*	21.1%	13.3%	?
CC(=O)c1cccc(NC(=O)Cn2c(SCC(=O)Nc3ccc(F)cc3)nc3ccccc32)c1	-4.7%	?	-2.0%	/
CCCN1CNc2c(c(=O)[nH]c(=S)n2CCc2ccc3c(c2)OCCO3)C1	-0.9%	/	/	/
O=S(=O)(c1ccc(SCc2ccc(Br)cc2)nc1)N1CCCCC1	-2.4%	-38.2%	-0.2%	-11.7%
CCCCNC(=S)Nc1ccccc1Cc1ccccc1	-4.0%	11.2µM*	?	6.9%
Cc1cc(C)c(N2CCN(S(=O)(=O)N3CCCCCC3)CC2)c(C)c1	-5.9%	10µM*	18.2%	-17.7%
C=C(c1ccccc1O)n1ccnc1	12.6µM*	-0.4%	-1.5%	3.6%
Cc1cc(C(C)(C)C)cc(S(=O)(=O)Nc2ccc(O)c(C(=O)O)c2)c1C	-27.5%	0.0%	-30.6%	4.8%
CN=C(Nc1ccc(Br)cc1)SC1CC(=O)N(c2ccc(OC)cc2)C1=O (centres undefined)	/	11.2µM*	9.0%	12.4%
Nc1c2c(nc3ccn(Cc4ccccc4)c(=O)c13)CCC2	31.6µM*	17.3%	-29.7%	10.2%
CCCCCCCCCC[n+]1cccc2cc(Cl)ccc21	-3.1%	/	/	/
CCOc1ccc(N(C)S(=O)(=O)c2cc(-c3cc(C)no3)ccc2C)cc1	-1.0%	?	0.8%	-0.6%
Cc1ccc(CNC(=O)CCCCCn2c(=O)[nH]c3ccccc3c2=O)cc1	-9.9%	-3.4%	-7.8%	/
Cc1ccc(C)c(NC(=O)c2ccc(OCc3c(C)noc3C)cc2)c1	31.6µM*	-16.3%	1.6%	-1.6%
Cc1cc(C)nc(-n2nc(C)cc2NC(=O)COC(=O)CCC(=O)c2cccs2)n1	28.2µM*	46.4%	1.8%	0.3%
COc1ccc(-c2ccc(NS(=O)(=O)c3ccccc3Cl)cc2)nn1	0.8%	23.7%	-31.1%	/
CC(C)(C)c1cc(NC(=O)COC(=O)c2nccnc2N)n(-c2ccccc2)n1	22.4µM*	10.4%	-2.5%	11.8%
CC(C)(C)N1C(=O)c2ccc(C(=O)Nc3ccc(-c4nc5ccccc5[nH]4)cc3)cc2C1=O	?	0.1%	13.9%	3.1%
Oc1ccc(C2Nc3cccc4cccc(c34)N2)c(O)c1	31.6µM*	9.6%	-9.2%	-21.0%
O=C(Nc1ccc(Cl)c(Cl)c1)Nc1ccon1	2.9%	7.94µM*	?	5.3%
Cc1cc2nc(-c3ccc(SCC(=O)N4CCOCC4)nc3)[nH]c2cc1C	3.16µM*	?	?	-16.5%
COc1cccc(C(=O)Nc2ccccc2-c2ccccc2)c1	-7.5%	?	21.0%	1.8%
Cc1ccc(-c2nnn(CC(=O)Nc3ccccc3-c3ccccc3)n2)c(-n2cnnn2)c1	11.2µM*	-11.9%	-0.3%	0.6%
COc1ccccc1N1CC(O)=C(c2nc3ccccc3c(=O)[nH]2)C1=N	31.6µM*	18.0%	-30.2%	6.1%
SMILES	ClpP mod	GLP1R inv ag	GLP1R cytotox	GLP-1R agonist
CC1C/C(=C/c2ccccn2)C(=O)/C(=C/c2ccccn2)C1 (centres undefined)	/	-91.5%	4.47µM*	-5.4%
Cc1ccc2nc(-c3ccc(NC(=O)CN4C(=O)NC(C)(c5ccc(OC(F)F)cc5)C4=O)cc3)sc2c1 (centres undefined)	14.1µM*	?	-19.6%	-5.6%
CCOC(=O)c1cnc2ccc(OC)cc2c1NCCc1ccccc1	4.2%	3.5%	-5.1%	/
CC1CCCN(C(=O)CNC(=O)c2sc3ccccc3c2Cl)C1 (centres undefined)	-4.8%	?	3.9%	13.0%
CCCN(CCC)c1ncnc2c1cnn2-c1ccc(OC)cc1	-21.2%	10µM*	-3.3%	10.9%
Cc1ccccc1NC(=O)c1cn(-c2ccccc2)nc1-c1ccccc1	-5.3%	10µM*	0.5%	5.5%
COc1ccccc1N1CCN(C(=O)COc2cccc(C)c2C)CC1	/	7.08µM*	-2.7%	13.6%
CCOc1ccc(S(=O)(=O)NCC2CCCO2)c2cccnc12 (centres undefined)	39.8µM*	3.7%	-11.2%	-4.1%
CN(C)C1(CNC(=O)c2cccc(S(=O)(=O)NCc3ccccc3)c2)CCCCC1	-4.0%	?	9.2%	2.2%
COc1cc(NC(=O)Nc2cccc(Cl)c2)c(OC)cc1NC(=O)CN1CCCCC1	-1.0%	3.16µM*	?	-14.9%
CCCOC(=O)c1ccc(Oc2c(-c3ccc(OCC)cc3O)n[nH]c2C)cc1	-1.3%	?	?	-8.3%
CN(C)c1ccc(NC(=S)c2ccccn2)cc1	-0.7%	5.62µM*	-27.0%	-15.8%
COc1ccc(CNC(=O)C2CCCN(S(=O)(=O)N(C)c3ccc(F)cc3)C2)cc1OC (centres undefined)	1.1%	?	8.9%	/
Cc1cccc(NC(=O)c2cnc3sccn3c2=O)n1	-7.2%	3.3%	-2.4%	6.2%
O=c1c2ccccc2c(C=NCCc2ccccc2)c(O)n1Cc1ccccc1	-3.6%	5.01µM*	11.6%	-18.6%
CCOC(=O)c1ccc(N2CCN(c3ccccc3F)CC2)c(NC(=O)Nc2ccccc2)c1	1.3%	2.51µM*	0.8%	4.1%
CC(C(=O)N1CCCCC1)n1ncn2cccc2c1=O (centres undefined)	28.2µM*	0.6%	-10.6%	-17.2%
CCN(CC)c1ccccc1/C=C/[n+]1ccc(CCCCI)c2ccccc21	-1.6%	/	/	/
Nc1c2c(nc3ccn(-c4ccccc4)c(=O)c13)CCCCC2	28.2µM*	-23.2%	-6.1%	10.0%
COc1ccc(-c2noc(-c3ccc(NCC4CCCO4)c([N+](=O)[O-])c3)n2)cc1 (centres undefined)	0.9%	0.9%	-4.1%	/
CCCCNC(=O)CCCCCn1c(=O)[nH]c2cc(C(=O)OC)ccc2c1=O	-1.6%	-17.1%[7.66 µM]	-0.1%[7.66 µM]	-3.3%
COc1ccc(/C=C2/SC(=S)N(CCCC(=O)Nc3ccc(O)cc3)C2=O)cc1	-1.2%	5.62µM*	?	5.3%
CCc1ccc(NC(=O)Cc2csc(COc3cccc(C)c3)n2)cc1	0.7%	?	0.9%	/
COc1cccc(CNC(=O)CCC(=O)N2CC(C)Oc3ccccc32)c1OC (centres undefined)	0.2%	4.4%	-23.3%	-5.3%
CN(C)c1oc(-c2ccc(COc3ccccc3)o2)nc1C#N	31.6µM*	-5.6%	0.3%	/
Cc1cccc(Oc2sc(C(=O)c3ccccc3)c(N)c2C#N)c1	14.1µM*	?	-4.0%	8.8%
Cc1ccc(NS(=O)(=O)c2cc(-c3cc(C)no3)ccc2C(C)C)nc1	-27.7%	-10.7%	2.8%	6.0%
